Residue numbers refer to the chain shown, from its start. Over roughly 24,000 sequences, “enrichment r” has its median near 0.99; the highest 2% begin near 3.7. Only a selection was taken, and the highest values are over-represented in it overall.
T1: UNK ZnF1-3 (human, UniProt Q9C0B0 31-174)
T1 sequence: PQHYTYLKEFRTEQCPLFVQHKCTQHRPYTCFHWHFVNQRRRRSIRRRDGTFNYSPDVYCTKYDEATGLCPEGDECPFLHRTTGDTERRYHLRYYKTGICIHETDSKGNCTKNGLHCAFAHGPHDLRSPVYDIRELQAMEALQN

B1: chr10:70525781:70525782:+_ENSG00000060339_ENST00000535016|hu_hu|motif|central (ssRNA)
RNA: GGGAGUUCUACAGUCCGACGAUCUGAAUGUUCUUUAUUAUCCUCUAAUCUGUAGUCCAAUAGGACACUCAAAGACAUGAUGCGGCAAUCAAACUUGCCACUUUUUGCAGCCCAAUUUGGAUGUACAAUGAUGGCCGGUUCAUCCAACAGAGGAUUGAGCAUCA
B2: chr20:57415074:57415075:+_ENSG00000087460_ENST00000313949|hu_hu|motif|central (ssRNA)
RNA: GGGAGUUCUACAGUCCGACGAUCUCUGCAGAGAGUGGCUCCGAAGCACAUUGGCUGCUGGAGCCGGGAAAGGUACACCCGGUGAGGUGAGAAGCUGGCCCGGAGGUCCCAGCCUCACCUCCUUGUGAGGAGAAAAAGGGAAGCCAACAGAGGAUUGAGCAUCA
B3: chr18:38611996:38611997:+_ENSMUSG00000024425_ENSMUST00000025293|mus_mus|FALSE|FALSE (ssRNA)
RNA: GGGAGUUCUACAGUCCGACGAUCAAGACCAAAUCCUGAGAUGGCCCCAUACCUUCCCGCAGCUGAGGUGGUCAGGCAAAAAGACAAGAAAAACCCAAUCCAGUUGAAGAGGAAUGCCAUGAAAAAAGUUAACAUAAAAAUCCCCAACAGAGGAUUGAGCAUCA
B4: chrX:7396663:7396664:+_ENSMUSG00000031153_ENSMUST00000132456|mus_mus|motif|central (ssRNA)
RNA: GGGAGUUCUACAGUCCGACGAUCGCAAGGGCAUACAUGGAUGGAUCAGUGGGCAGAGGGACAGAUGGCAGACUGAUGGGCGGACCUGGGAAGUUGAUUGGAGGGUAAAAGAGGUGAACACAAAAGGGCGGUAGAUGACUGGAACAACAGAGGAUUGAGCAUCA
B5: chr17:23874276:23874277:-_ENSMUSG00000023909_ENSMUST00000024702|mus_mus|motif|central (ssRNA)
RNA: GGGAGUUCUACAGUCCGACGAUCAGAGACUCUCACAGGUUAAACAGGGUAAAUUGGGAAAAAAAAAAAUGGUUUCCUUCGGAUGACAGCAAAACAAUGCCCAGGAGGGAAGAUGGCAAGGAAAGUGGAAGCUGGGGUUUGAAGCAACAGAGGAUUGAGCAUCA
B6: chr17:23874276:23874277:-_ENSMUSG00000023909_ENSMUST00000024702|mus_mus|FALSE|FALSE (ssRNA)
RNA: B5 RNA with G80U, G81A
B7: chr1:220276048:220276049:+_ENSG00000067704_ENST00000302637|hu_hu|hu_hu_hu_mus_True|1_108 (ssRNA)
RNA: GGGAGUUCUACAGUCCGACGAUCGCAAACAGCUUCAUUGGCGGGAAUUGUCCAAGGCUGGGUGGUCCAAACUAAAACGCUAACAGGGGAUGAGGCAUCUGUAAGAGACUCCAACUUCGGAGGAGGUCUCAGGAGGGGAAAUUUCAACAGAGGAUUGAGCAUCA
B8: chr17:23874276:23874277:-_ENSMUSG00000023909_ENSMUST00000024702|mus_hu|FALSE|FALSE (ssRNA)
RNA: GGGAGUUCUACAGUCCGACGAUCUCUAACCCCACAGGUCACAGAGGGUAAAGAGGUCCCAAGAGGGAAAGGUUUCCUUCCAGCUGACACAGUAAAAUAGGAGCUUGGAGGGAAAAGGCAGGGAAGGAAGUUGGAGCGCCACGGCAACAGAGGAUUGAGCAUCA
B9: chr7:112757510:112757511:-_ENSG00000214194_ENST00000397764|hu_mus|FALSE|FALSE (ssRNA)
RNA: GGGAGUUCUACAGUCCGACGAUCCUUUCUUGCGUAUAUCCCCAAGCAAGCACAGAUGCCGGUAAUGCUGAGAACCACACCUAAUAAGAGUGCAAUCGCGUCUCCAGCUUCCACUGCUUCAACAACAGGCAGGAUCAAAAGCAGCAACAGAGGAUUGAGCAUCA
B10: chr9:49312907:49312908:-_ENSMUSG00000039542_ENSMUST00000166811|mus_hu|motif|central (ssRNA)
RNA: GGGAGUUCUACAGUCCGACGAUCAGCUGCAAUUUGGCAUUCGUCCUAUAAAAUAAGAGUCUACGUGGGAAUUGAAUUCAGCGGGAAAGGGUGACACACUUUGCAUACUGAACAAAUACAAAGUGAACAGAAAUUAUAACUUAUCAACAGAGGAUUGAGCAUCA
B11: chr6:168291551:168291552:+_ENSG00000130396_ENST00000400822|hu_hu|motif|central (ssRNA)
RNA: GGGAGUUCUACAGUCCGACGAUCGUGUUUCUUGGUUUUCUUUGGGAUGUGGUCUGGUGGCCUCCUCUUCAACUGAAAGACGGAAAUCCCUUUGUCACUUGGCCAUUCCCUGAAGAUUUGUAAAGGACACUCAUCAUCAUCAAGCAACAGAGGAUUGAGCAUCA
B12: 19737984_19738104_982_3pUTR_ENSG00000105849_ENST00000222567|human|control|control (ssRNA)
RNA: GGGAGUUCUACAGUCCGACGAUCGGUGGGGUAAAUUCGGCCUCUUCACUGUGUUUUCUUUUCUUUUUUUUCUUUUUAUGGUCACUUUGGUAACCACUGGAGUCACUGCCUUGGAAAACAGGGUCCUGGUCCUGAACUUCCUGGCAACAGAGGAUUGAGCAUCA
B13: chr1:220276048:220276049:+_ENSG00000067704_ENST00000302637|hu_hu|hu_hu_hu_mus_True|18_78 (ssRNA)
RNA: GGGAGUUCUACAGUCCGACGAUCGCAAAUUGCCUGGUUGGCGGGAAUUGUCCAAGGUUGUGUGGUCCAAACUAAAACGCUAACAGGGGAUGAGGCAUCUGUAAGAGACUCCAACUUUGGAGAAGGCCUCAGGAGGGGGAAUCUCAACAGAGGAUUGAGCAUCA
B14: chr5:143664956:143664957:-_ENSMUSG00000029580_ENSMUST00000100497|mus_hu|FALSE|FALSE (ssRNA)
RNA: GGGAGUUCUACAGUCCGACGAUCUCUCAAGUUGGGGGACAAAAAAGGGGGAAGGGGGGGCACGAAGGCUCAUCAUUCAAAAUAAAACAAAAUAAAAAAGUAUUAAGGCGAAGAUUAAAAAAAUUUUGCAUUACAUAAUUUACACAACAGAGGAUUGAGCAUCA
B15: chr6:114281168:114281169:-_ENSG00000196591_ENST00000368632|hu_hu|hu_hu_hu_mus_True|8_98 (ssRNA)
RNA: GGGAGUUCUACAGUCCGACGAUCUUCCAUUUUUCGGUAUAAGCCAUAAUUUAGCAGCAAGUUAUGAGUCAUCCGGAUUCUAUGAGGCUUCAUGGGAUGACCCUGGCCAUAAUAAUAAUUGCCAAUAUCACAGAUUCAGUAGUACAACAGAGGAUUGAGCAUCA
B16: chr16:75327710:75327711:-_ENSG00000153774_ENST00000283882|hu_hu|FALSE|FALSE (ssRNA)
RNA: GGGAGUUCUACAGUCCGACGAUCAUUUAAGGACAAAUUUUUAAAAGUAAAGUGAAUGAAACCAUUUGUGAUUAAGAUACAUAGACAGAACUUCAAUGUAGAAAAAAAAAAGACCUUGCUGGGAAACAGAUGAUGAGAAACACUCAACAGAGGAUUGAGCAUCA
B17: chr19:58207738:58207739:+_ENSMUSG00000054843_ENSMUST00000077282|mus_mus|motif|central (ssRNA)
RNA: GGGAGUUCUACAGUCCGACGAUCUAAUUGGCCACAGAGUUAACAGUAGUGUGUGACAUUGCAUUAAUUCCAUAAUUAUCGGAAAUUCAAAAAUUUUAAAGUUUUAAGAACCUGGGGGAUUCACAGUGGAUGAGGCCUGACAGCCAACAGAGGAUUGAGCAUCA
B18: chr10:35314101:35314102:-_ENSG00000108094_ENST00000537177|hu_hu|FALSE|FALSE (ssRNA)
RNA: GGGAGUUCUACAGUCCGACGAUCUUCACCUGUACACAGAUAAUGUAACCAUGUAAGUUUCCUUCCACUGAAAUGUUGGCUAUAAAAUAAUUCAAACAUCUGUACACUUUUUUCUAAUUCCUGGGGAAUUGCAAACGUAGAUGACAACAGAGGAUUGAGCAUCA
B19: chr14:102368134:102368135:+_ENSG00000078304_ENST00000445439|hu_hu|hu_hu_hu_mus_True|48_68 (ssRNA)
RNA: GGGAGUUCUACAGUCCGACGAUCAAGAGGCUCCAUGAUCUUCACAAACUCUGAUGGUUCAAUUACAUCUAAAAUCUCUUCUAAUUCGUUUAAGAACAUUACUUCUUUUGGACUGUGAGUCUUUGGCCAGUAUUUGAGAAGUGCCAACAGAGGAUUGAGCAUCA
B20: chr14:102368134:102368135:+_ENSG00000078304_ENST00000445439|hu_hu|hu_hu_hu_mus_True|68_88 (ssRNA)
RNA: B19 RNA with C48U, G87A
B21: chr5:143664956:143664957:-_ENSMUSG00000029580_ENSMUST00000100497|mus_mus|FALSE|FALSE (ssRNA)
RNA: GGGAGUUCUACAGUCCGACGAUCAUACAUCAAGUUGGGGGGACAAAAAAAAGGGAGGCCUCAGACCUGGGCCAUUCAGAAAUUAAAAACAAAAAUGAAGUAUUAAGGCGGAAGAUUUAAAAAAAUUUUUGCAGUACAUAAUUUCAACAGAGGAUUGAGCAUCA
B22: chr4:144460044:144460045:+_ENSG00000153147_ENST00000283131|hu_mus|hu_hu_hu_mus_False|98_98 (ssRNA)
RNA: GGGAGUUCUACAGUCCGACGAUCACGGUCCAUAGCCUGAAGAUCUACUUGCGGAUUCCAAUCUGAGUCAUAUAAAAUGACUACAUCAGCAGUUGCAAGAUUGAUGCCCAGACCACCAGCACGUGUGCUUAGCAUAAAUACAAACAACAGAGGAUUGAGCAUCA

Target: T1, UNK ZnF1-3
Experiment: nsRBNS (natural sequence RNA bind-n-seq); RBNS binding buffer (assumed for nsRBNS): 25 mM Tris pH 7.5, 150 mM KCl, 3 mM MgCl2, 0.01% Triton X-100, 500 ug/ml BSA, 20 U/ml SUPERase-In, 4 C; UNK is unkempt and MSI1 is Musashi-1; names of the RNAs are library labels; protein concentration not given here; high values mean tight binding

Row | Binder | binding signal
1 | B1 | 0.442 enrichment R
2 | B2 | 0.876 enrichment R
3 | B3 | 2.06 enrichment R
4 | B4 | 2.58 enrichment R
5 | B5 | 4.06 enrichment R
6 | B6 | 4.07 enrichment R
7 | B7 | 1.61 enrichment R
8 | B8 | 1.43 enrichment R
9 | B9 | 1.38 enrichment R
10 | B10 | 3.41 enrichment R
11 | B11 | 0.53 enrichment R
12 | B12 | 0.463 enrichment R
13 | B13 | 2.05 enrichment R
14 | B14 | 8.16 enrichment R
15 | B15 | 0.99 enrichment R
16 | B16 | 1.71 enrichment R
17 | B17 | 4.11 enrichment R
18 | B18 | 1.11 enrichment R
19 | B19 | 0.708 enrichment R
20 | B20 | 0.758 enrichment R
21 | B21 | 6.75 enrichment R
22 | B22 | 1.14 enrichment R
